From ChEMBL document CHEMBL3988442, “University of Dundee, Small-Polar-MMV Screening Library” (2021)
For some assays here: Entries with a potency or affinity are not part of this list.

What was measured:
Set-up in all cases: scale not given: direction of the effect not stated beside the values
[1] = target: Protein translocase subunit SecA (Escherichia coli (strain K12)) (UniProt P10408); assay: Assay to Identify E. coli SecA ATPase Inhibitors; assay type: functional; details: 30 µM
[2] = target: T1, Ubiquitin-activating enzyme e1, putative (Leishmania donovani (strain BPK282A1)) (UniProt E9BSI1); assay: Leishmania donovani Ubiquitin Activating Enzyme (LdE1); assay type: functional; details: 30 µM
T1 sequence (whole entry): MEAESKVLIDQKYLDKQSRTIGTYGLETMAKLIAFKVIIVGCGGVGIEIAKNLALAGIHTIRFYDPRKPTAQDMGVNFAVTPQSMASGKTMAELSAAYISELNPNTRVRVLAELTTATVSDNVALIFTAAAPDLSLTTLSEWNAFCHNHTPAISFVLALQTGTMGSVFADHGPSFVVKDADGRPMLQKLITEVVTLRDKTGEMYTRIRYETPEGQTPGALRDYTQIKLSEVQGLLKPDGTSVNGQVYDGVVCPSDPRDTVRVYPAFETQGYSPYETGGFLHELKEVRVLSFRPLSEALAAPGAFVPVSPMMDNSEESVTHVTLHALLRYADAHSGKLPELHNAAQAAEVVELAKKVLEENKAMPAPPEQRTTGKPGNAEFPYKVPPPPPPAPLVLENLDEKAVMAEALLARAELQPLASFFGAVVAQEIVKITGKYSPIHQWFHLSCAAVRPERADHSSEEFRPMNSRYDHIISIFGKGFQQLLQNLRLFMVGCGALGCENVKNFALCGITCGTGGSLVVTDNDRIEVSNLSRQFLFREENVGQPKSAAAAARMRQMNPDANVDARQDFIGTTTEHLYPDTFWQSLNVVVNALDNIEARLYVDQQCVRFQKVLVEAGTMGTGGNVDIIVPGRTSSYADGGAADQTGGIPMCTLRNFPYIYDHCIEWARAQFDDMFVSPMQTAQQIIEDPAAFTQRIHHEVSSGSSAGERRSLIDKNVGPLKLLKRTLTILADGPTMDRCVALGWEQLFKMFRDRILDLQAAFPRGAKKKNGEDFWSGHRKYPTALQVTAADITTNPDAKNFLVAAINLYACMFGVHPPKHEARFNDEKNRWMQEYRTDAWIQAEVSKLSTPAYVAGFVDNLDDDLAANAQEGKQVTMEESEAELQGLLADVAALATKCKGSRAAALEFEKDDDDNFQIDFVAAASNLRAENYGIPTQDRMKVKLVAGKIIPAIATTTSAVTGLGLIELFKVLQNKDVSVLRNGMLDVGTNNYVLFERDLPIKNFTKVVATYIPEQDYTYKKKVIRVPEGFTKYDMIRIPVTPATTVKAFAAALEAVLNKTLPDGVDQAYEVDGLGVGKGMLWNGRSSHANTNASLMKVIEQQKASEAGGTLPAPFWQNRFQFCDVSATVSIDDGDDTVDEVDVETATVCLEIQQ

[3] = target: AMP-activated protein kinase, AMPK (Homo sapiens) (UniProt P54646+O43741+P54619+Q9UGJ0+Q9Y478+Q13131+Q9UGI9); assay: AMP-dependent Kinase enzyme assay. An in vitro enzyme assay that detects ADP turnover that is directly proportional to AMPK activity. This uses naive AMPK that is activated during the assay with MK-8722; assay type: functional; details: 30 µM
[4] = target: Sialic acid-binding Ig-like lectin 9 (Homo sapiens) (UniProt Q9Y336); assay: Hs-Siglec9 ALPHAscreen SOP 20170721; details: 10 µM
Trypanosoma cruzi = assay: Trypanosoma cruzi phosphomannomutase and mannose-1-phosphate guanylyltransferase assay; assay type: functional; details: 10 µM
[5] = target: T2, Arginase-2, mitochondrial (Homo sapiens) (UniProt P78540); assay: in vitro enzyme assay to detect the production of urea directly proportional to the activity of Arginase II; assay type: functional; details: 33.3 µM; note: in the data most compounds retested in dose-response had high values
T2 sequence (whole entry): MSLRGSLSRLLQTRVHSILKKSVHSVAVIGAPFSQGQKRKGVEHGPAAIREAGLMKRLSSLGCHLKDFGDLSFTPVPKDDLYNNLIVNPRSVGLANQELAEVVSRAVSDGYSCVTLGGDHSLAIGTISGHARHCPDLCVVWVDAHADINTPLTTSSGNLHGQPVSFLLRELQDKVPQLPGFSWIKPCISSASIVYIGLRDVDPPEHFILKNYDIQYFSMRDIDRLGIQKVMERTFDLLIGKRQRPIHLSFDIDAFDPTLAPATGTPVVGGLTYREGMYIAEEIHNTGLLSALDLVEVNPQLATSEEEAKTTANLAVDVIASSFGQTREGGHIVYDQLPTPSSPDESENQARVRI

[6] = target: T3, Proteasome subunit beta (Trypanosoma cruzi) (UniProt O96673); assay: Trypanosoma cruzi proteasome chymotrypsin-like activity (TcProtChymo) assay.; note: in the data most compounds retested in dose-response had high values; assay type: functional; details: 9.37 µM
T3 sequence (whole entry): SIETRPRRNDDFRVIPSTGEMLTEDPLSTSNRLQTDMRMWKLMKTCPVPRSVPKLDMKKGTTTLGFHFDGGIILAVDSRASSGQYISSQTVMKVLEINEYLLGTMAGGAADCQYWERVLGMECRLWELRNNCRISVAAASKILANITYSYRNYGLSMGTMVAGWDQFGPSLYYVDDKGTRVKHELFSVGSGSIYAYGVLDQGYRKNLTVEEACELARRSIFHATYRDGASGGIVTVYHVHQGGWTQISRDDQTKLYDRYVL

Homo sapiens = species on record: Homo sapiens; assay: To identify inhibition of the IFN signalling (Jak-Stat) pathway via expression of an eGFP reporter gene under the control of an IFN-stimulated response element (ISRE) containing MxA promoter.; assay type: functional; details: 30 µM
[7] = target: T4, Tyrosyl-tRNA synthetase, putative (Trypanosoma cruzi (strain CL Brener)) (UniProt Q4DSP6); assay: Trypanosoma cruzi tyrosyl tRNA synthetase (TcYRS) _High Tyrosine SOP; assay type: functional; details: 30 µM; note: in the data most compounds retested in dose-response had high values
T4 sequence (whole entry): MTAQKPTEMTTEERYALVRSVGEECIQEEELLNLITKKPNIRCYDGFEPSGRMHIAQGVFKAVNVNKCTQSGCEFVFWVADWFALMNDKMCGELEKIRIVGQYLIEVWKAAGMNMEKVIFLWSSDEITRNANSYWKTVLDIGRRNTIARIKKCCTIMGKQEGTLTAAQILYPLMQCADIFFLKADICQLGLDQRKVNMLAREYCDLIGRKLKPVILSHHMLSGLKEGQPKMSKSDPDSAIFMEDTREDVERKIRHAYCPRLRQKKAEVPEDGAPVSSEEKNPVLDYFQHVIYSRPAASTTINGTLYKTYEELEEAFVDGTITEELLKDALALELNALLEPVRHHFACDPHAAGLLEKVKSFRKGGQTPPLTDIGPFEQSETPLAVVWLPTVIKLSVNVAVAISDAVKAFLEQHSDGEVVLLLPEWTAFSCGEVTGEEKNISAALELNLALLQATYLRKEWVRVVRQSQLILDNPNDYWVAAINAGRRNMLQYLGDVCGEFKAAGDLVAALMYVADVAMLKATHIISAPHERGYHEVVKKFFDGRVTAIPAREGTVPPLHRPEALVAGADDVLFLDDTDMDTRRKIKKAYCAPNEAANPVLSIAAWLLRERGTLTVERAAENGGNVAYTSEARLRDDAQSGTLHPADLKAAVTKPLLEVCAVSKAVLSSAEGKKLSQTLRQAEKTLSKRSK

[8] = target: T4, Tyrosyl-tRNA synthetase, putative (Trypanosoma cruzi (strain CL Brener)); assay: Trypanosoma cruzi tyrosyl tRNA synthetase (TcYRS) SOP; assay type: functional; details: 30 µM
[9] = target: Chromo domain-containing protein 1 (Saccharomyces cerevisiae (strain ATCC 204508 / S288c) (Baker's yeast)) (UniProt P32657); assay: ScCHD-1 Enzyme Inhibition Assay; assay type: functional; details: 30 µM; note: in the data most compounds retested in dose-response had high values
Sequence of Chromo domain-containing protein 1 (Saccharomyces cerevisiae (strain ATCC 204508 / S288c) (Baker's yeast)) (P32657 whole entry, the tested form may be a part): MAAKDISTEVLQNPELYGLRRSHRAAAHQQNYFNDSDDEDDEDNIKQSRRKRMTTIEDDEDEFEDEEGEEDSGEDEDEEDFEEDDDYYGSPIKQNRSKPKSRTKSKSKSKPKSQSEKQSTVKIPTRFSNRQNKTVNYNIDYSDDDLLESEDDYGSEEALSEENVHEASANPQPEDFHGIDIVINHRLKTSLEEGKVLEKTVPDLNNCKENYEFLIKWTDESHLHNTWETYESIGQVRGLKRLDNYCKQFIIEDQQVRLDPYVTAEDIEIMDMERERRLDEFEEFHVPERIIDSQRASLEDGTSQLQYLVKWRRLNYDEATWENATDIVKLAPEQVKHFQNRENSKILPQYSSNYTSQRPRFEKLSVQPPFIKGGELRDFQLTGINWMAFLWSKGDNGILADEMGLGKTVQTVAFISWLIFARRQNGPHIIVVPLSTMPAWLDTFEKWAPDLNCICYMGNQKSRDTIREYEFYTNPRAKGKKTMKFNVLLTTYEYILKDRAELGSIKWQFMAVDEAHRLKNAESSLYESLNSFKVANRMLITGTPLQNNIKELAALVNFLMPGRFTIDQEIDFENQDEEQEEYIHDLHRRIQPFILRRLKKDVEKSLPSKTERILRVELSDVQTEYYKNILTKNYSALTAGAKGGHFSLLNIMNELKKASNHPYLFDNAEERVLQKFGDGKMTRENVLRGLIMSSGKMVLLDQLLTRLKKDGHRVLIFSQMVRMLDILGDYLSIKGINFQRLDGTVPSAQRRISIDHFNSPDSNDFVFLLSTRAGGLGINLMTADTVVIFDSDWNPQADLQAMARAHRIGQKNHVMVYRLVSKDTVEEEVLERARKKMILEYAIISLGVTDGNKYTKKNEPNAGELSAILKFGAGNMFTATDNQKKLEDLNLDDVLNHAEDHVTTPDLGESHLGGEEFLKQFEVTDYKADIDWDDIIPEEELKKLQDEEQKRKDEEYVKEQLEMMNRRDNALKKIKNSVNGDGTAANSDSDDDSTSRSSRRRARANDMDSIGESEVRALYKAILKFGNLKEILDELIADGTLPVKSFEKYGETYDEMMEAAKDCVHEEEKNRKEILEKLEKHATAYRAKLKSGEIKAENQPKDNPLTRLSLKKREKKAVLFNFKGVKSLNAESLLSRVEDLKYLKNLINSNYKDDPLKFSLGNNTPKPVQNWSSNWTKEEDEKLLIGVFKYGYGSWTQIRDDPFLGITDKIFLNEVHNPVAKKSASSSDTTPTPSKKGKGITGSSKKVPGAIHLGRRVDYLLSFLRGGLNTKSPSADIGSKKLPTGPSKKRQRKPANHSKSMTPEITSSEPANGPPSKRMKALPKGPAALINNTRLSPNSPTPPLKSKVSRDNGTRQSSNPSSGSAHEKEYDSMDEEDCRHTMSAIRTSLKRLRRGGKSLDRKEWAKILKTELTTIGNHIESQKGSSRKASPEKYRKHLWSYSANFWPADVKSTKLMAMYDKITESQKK

Sequence of Protein translocase subunit SecA (Escherichia coli (strain K12)) (P10408 whole entry): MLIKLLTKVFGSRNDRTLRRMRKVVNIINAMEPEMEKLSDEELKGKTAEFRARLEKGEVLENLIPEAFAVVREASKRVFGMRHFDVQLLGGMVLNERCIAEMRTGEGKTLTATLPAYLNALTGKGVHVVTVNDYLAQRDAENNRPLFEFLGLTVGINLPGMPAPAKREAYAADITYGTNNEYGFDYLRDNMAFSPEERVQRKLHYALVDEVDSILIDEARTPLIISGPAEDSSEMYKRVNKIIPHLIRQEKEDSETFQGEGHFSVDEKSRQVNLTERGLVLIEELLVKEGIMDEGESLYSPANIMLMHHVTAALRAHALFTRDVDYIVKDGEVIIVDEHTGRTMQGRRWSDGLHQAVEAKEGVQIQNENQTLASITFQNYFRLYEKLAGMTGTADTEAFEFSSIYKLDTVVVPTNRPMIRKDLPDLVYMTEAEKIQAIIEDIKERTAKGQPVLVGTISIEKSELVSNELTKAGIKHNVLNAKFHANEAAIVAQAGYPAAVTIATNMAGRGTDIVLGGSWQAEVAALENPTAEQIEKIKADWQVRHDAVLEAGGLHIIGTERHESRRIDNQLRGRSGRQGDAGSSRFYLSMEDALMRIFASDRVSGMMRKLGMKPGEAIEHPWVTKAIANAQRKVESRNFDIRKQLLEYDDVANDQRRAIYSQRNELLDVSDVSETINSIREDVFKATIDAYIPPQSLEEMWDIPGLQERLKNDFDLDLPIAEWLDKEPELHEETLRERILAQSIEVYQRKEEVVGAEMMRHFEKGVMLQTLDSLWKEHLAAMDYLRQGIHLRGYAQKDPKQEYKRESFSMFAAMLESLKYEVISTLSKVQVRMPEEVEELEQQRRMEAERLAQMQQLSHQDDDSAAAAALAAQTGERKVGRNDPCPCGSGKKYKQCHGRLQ
Sequence of Sialic acid-binding Ig-like lectin 9 (Homo sapiens) (Q9Y336 whole entry): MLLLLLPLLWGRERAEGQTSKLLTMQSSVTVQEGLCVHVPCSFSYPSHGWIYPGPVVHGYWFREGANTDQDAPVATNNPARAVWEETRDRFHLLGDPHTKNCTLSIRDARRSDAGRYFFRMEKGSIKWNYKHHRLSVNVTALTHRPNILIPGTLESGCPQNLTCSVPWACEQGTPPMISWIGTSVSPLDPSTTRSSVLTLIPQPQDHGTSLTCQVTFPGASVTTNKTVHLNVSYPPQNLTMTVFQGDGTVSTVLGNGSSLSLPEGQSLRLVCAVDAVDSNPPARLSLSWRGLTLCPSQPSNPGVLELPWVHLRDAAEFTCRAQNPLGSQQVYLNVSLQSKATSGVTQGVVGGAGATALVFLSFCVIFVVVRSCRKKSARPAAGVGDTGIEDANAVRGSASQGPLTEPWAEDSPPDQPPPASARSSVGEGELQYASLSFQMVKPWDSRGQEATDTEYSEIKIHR

SMILES | Percent Effect [1] | Percent Effect [2] | Percent Effect [3] | Percent Effect [4] | Percent Effect (Trypanosoma cruzi) | Percent Effect [5] | Percent Effect [6] | Percent Effect (Homo sapiens) | Percent Effect [7] | Percent Effect [8] | Percent Effect [9]
Cc1ccc(C(=O)NC(CN2CCCC2=O)c2ccccc2)c(=O)[nH]1 (stereo unspecified) | -4.18% | 21.9% | -6.93% | 17.4% | 5.88% | 29.6% | 9.23% | 2.33% | 5.38% | 15% | -5.93%
CC(C)(C)c1ccc(C2(C(=O)NCCCS(C)(=O)=O)CC2)cc1 | -2.57% | 7.79% | 1.11% | 4.51% | -7.77% | -1.38% | 7.16% | 0.292% | 1.07% | 6.17% | -0.462%
O[C@]1(c2ccccn2)CC[C@@H]2CN(Cc3cccc4ncccc34)C[C@@H]21 | -4.41% | 9.46% | 11.8% | -7.79% | -1.38% | 0.696% | 21.4% | 21.9% | 9.68% | 9.09% | -13.1%
O=C(NCCCO)Nc1cccc(Cl)c1F | -3.09% | 12.5% | -6.85% | 11.1% | 4.96% | 11% | 8.25% | -2.91% | 3.16% | 5.13% | -4.47%
OC(CN1CCC(c2ccn[nH]2)CC1)c1cccc(F)c1 (stereo unspecified) | 1.18% | 12.7% | 4.09% | 4.6% | -3.49% | 6.84% | 6.31% | 13.5% | 5.42% | 11.4% | -4.54%
Cc1ncc(CNC(=O)Cc2ccc(Cl)cc2)c(C2CCCN2C)n1 (stereo unspecified) | -5.53% | -1.35% | 18.1% | 5% | -2.96% | -2.55% | 8.74% | 1.58% | -1.07% | -1.3% | 0.76%
O=C(NCCc1csc(N2CCCC2)n1)N(C1CCCC1)C1CC1 | 0.399% | -5.33% | -9.08% | 16% | -1.66% | 2.08% | 27.4% | 6.62% | 12.6% | 11.1% | -6.87%
COc1ccc(C2=CCN(C(=O)C3CCN(C)C(=O)C3)CC2)cc1 (stereo unspecified) | -3.77% | 15.8% | 2.43% | -4.29% | 9.06% | 1.8% | 7.19% | 6.58% | 7.39% | 16.1% | -5.39%
Cc1ccc(-c2nc(CN3CCc4nn(C)c(=O)cc4C3)co2)cc1 | -3.32% | 35.1% | -173% | 1.71% | -2.74% | 1.2% | 17.1% | 11.3% | 3.45% | 13.6% | -6.66%
COCCn1ccc(NC(=O)Nc2ccc(C(N)=O)c(F)c2)n1 | -4.16% | -7.89% | 10.9% | -0.377% | -3.41% | -4.73% | 13.3% | -2.4% | 0% | 0% | 75.5%
CC(=O)NCC(=O)N1CCN(CC2CC2)c2ncccc2C1 | -4.55% | 8% | 8.23% | 6.27% | -0.394% | -0.233% | 11% | 0.904% | 9.57% | 16.7% | -2.61%
CCc1noc(CNc2cc(F)ccc2OCC2CCCO2)n1 (stereo unspecified) | -0.224% | -2.7% | -4.16% | 1.82% | -4.83% | -0.476% | 11.9% | 2.67% | -0.529% | 0% | -1.43%
Cc1ccc(C(C)NC(=O)Nc2ccccc2CN2CCOCC2)o1 (stereo unspecified) | -5.3% | 5.41% | -1.54% | 9.05% | -2.64% | -5.21% | 9.19% | -2.32% | 7.53% | 8.64% | -0.483%
Cc1nc(N)cc(C2CN(C(=O)c3ccn(C)n3)CCO2)n1 (stereo unspecified) | -6.21% | 17.6% | 0.477% | 3.12% | 0.198% | -3.94% | 10.4% | 8.03% | 3.23% | 16.9% | -24.2%
CCSc1ccc(C(=O)Nc2c(C)nn(C(C)C)c2C)cn1 | -9.54% | -2.74% | 1.71% | -2.98% | -0.198% | -1.2% | 4.71% | 20.2% | 0% | 1.24% | -2.1%
CCOCCCNC(=O)c1ccccc1S(C)(=O)=O | -4.36% | 0% | 7.43% | 5.86% | 2.82% | -8.28% | 11.6% | -12.4% | 1.06% | 5.2% | 0.767%
